From PubChem BioAssay (Tox21)
“And” between values parts separate entries of the source, which are not always exact repeats. Identical values can stand only once. Results filed as inconclusive are left out. Where a structure was tested more than once in an assay, its records may differ in their call. The source made the active and inactive calls. Unless noted, calls come from the whole dose curve; as a rule, active = well fitted curve in the direction sought with a large enough effect in the repeat runs; inconclusive = weak or mixed curves; inactive = no such curve, though single readings can be large; an effect the other way counts as inactive or inconclusive.

Columns and labels:
[1] = qHTS assay to identify small molecule antagonists of the estrogen related receptor (ERR) signaling pathway from Tox21 library - cell viability counter screen (AID 1224834); note: nearly all actives have a fitted effect of over 30% in size; note: potency is the fitted concentration of half-maximal effect
How it was run: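 In this quantitative HTS format, ERR cells receive compounds in DMSO and are incubated for 17.5 h at 37 C. Live-cell protease activity is then detected with CellTiter-Fluor.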

[2] = target: Luciferin 4-monooxygenase (Photinus pyralis) (UniProt P08659); test: qHTS assay to identify small molecule inhibitors of firefly luciferase (AID 1224835); note: nearly all actives have a fitted effect of over 25% in size; note: potency is the fitted concentration of half-maximal effect
Sequence of Luciferin 4-monooxygenase (Photinus pyralis) (P08659 whole entry, looked up): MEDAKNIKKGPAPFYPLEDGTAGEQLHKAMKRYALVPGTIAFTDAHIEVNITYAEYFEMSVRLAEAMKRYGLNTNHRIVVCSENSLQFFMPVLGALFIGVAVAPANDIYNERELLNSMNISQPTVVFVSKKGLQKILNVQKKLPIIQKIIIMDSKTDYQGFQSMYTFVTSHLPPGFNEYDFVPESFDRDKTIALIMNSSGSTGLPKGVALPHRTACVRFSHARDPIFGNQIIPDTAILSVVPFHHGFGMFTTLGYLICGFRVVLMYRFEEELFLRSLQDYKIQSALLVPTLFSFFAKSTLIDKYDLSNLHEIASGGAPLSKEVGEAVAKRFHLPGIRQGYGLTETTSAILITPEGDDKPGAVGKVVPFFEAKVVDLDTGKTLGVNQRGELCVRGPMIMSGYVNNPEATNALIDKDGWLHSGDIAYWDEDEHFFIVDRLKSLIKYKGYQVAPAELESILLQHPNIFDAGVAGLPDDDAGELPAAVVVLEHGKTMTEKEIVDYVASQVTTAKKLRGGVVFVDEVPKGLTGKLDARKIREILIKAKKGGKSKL
How it was run: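 Quantitative HTS format; KM concentrations of both substrates. Purified P. pyralis FLuc activity quantified from luminescence images.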

[3] = qHTS assay to identify small molecule agonists of the constitutive androstane receptor (CAR) signaling pathway - cell viability counter screen (AID 1224836); note: nearly all actives have a fitted effect of over 45% in size
How it was run: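 23 h treatment, 37 C, 5% CO2. Cell line: HepG2 stably expressing hCAR with a CYP2B6-2.2kb construct. Co-treatment: PK11195, 0.75 uM final. Read-out: CellTiter-Fluor fluorescence intensity.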

[4] = qHTS assay to identify small molecule antagonists of the constitutive androstane receptor (CAR) signaling pathway - cell viability counter screen (AID 1224837); note: nearly all actives have a fitted effect of over 45% in size
How it was run: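 In quantitative HTS format, compounds at 15 concentrations were applied to HepG2 cells double-transfected with hCAR and CYP2B6-2.2kb under 50 nM CITCO stimulation; live-cell protease activity was read after 23 hr via CellTiter-Fluor.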

[5] = qHTS assay to identify small molecule antagonists of the estrogen related receptor signaling pathway with the pleiotropic PPARgamma coactivator (PGC) from Tox21 10K library - cell viability counter screen (AID 1224840; active = well fitted cell-killing curve with a large enough effect in the repeat runs, not every such curve was filed as active; note: nearly all actives have a fitted effect of over 40% in size)
How it was run: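 Viability counter screen, PGC/ERR cells: 17.5 h compound exposure at 37 C, CellTiter-Fluor fluorescence endpoint.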

[6] = qHTS assay to identify small molecule agonists of the hypoxia (HIF-1) signaling pathway - cell viability counter screen (AID 1224844; calls by dose curve; note: nearly all actives have a fitted effect of over 50% in size)
How it was run: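 Same wells as the HIF-1 reporter screen; ME-180 cells carrying HRE-bla, 17 hr treatment at 37C; CellTiter-Glo luminescence read after 30 min at room temperature.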

[7] = qHTS assay to identify small molecule agonists of the hypoxia (HIF-1) signaling pathway (AID 1224846; active = well fitted activation curve with a large enough effect in the signal ratio in the repeat runs, not every such curve was filed as active; the % refers to the signal ratio)
How it was run: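 In ME-180 cells bearing an HRE-bla construct, 17 h treatment with DMSO-dissolved compounds at 37C was followed by CCF4-AM loading to quantify reporter induction.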

[8] = qHTS assay to identify small molecule agonists of H2AX - cell viability counter screen (AID 1224847; calls by dose curve; note: top concentration of the series differs between compounds; nearly all actives have a fitted effect of over 30% in size)
How it was run: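 Compounds tested at 15 concentrations were incubated 3 hr at 37C with wild-type CHO-K1 cells; cellular ATP-based luminescence (CellTiter-Glo) indicated viability.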

[9] = A CellTox Green Cytotoxicity Assay to monitor cytotoxicity in HEK293 cells - 0 hour (AID 1224869); note: nearly all actives have a fitted effect of over 50% in size
How it was run: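 Homogeneous no-lysis format: HEK293 cell suspension mixed with CellTox Green reagent, seeded, incubated 5 h at 37 C/5% CO2, then dosed by pintool with compound in DMSO.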

[10] = target: Nuclear receptor subfamily 1 group I member 3 (Homo sapiens) (UniProt Q14994); test: qHTS assay to identify small molecule antagonists of the constitutive androstane receptor (CAR) signaling pathway (AID 1224838); note: nearly all actives have a fitted effect of over 40% in size
Sequence of Nuclear receptor subfamily 1 group I member 3 (Homo sapiens) (Q14994 whole entry, looked up): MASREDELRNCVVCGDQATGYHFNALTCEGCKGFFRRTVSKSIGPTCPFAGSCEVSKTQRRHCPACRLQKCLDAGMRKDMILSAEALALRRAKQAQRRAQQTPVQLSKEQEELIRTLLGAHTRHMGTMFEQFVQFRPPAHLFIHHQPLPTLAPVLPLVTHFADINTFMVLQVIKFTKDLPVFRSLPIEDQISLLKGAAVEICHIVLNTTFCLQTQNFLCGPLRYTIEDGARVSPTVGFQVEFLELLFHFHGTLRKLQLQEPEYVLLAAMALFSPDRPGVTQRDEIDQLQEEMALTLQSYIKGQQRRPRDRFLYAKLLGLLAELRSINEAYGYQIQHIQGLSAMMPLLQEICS
How it was run: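 CITCO-stimulated (50 nM final) HepG2 cells stably transfected with hCAR and CYP2B6-2.2kb luciferase were exposed to compounds at 15 concentrations for 24 h at 37 C/5% CO2. A luciferase reagent was added and luminescence recorded after 30 min.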

[11] = target: Nuclear receptor subfamily 1 group I member 3 (Homo sapiens) (UniProt Q14994); test: qHTS assay to identify small molecule agonists of the constitutive androstane receptor (CAR) signaling pathway (AID 1224839);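 note: HepG2 cells stably carrying human CAR and a CYP2B6 luciferase reporter; nearly all actives have a fitted effect of over 15% in size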
How it was run: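 Compounds tested at 15 concentrations on HepG2 cells stably harbouring hCAR and CYP2B6-2.2kb reporter constructs, co-treated with PK11195 (0.75 uM final), 24 h at 37 C; luminescent reporter signal quantified.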

[12] = qHTS assay to identify small molecule antagonists of the estrogen related receptor signaling pathway with the pleiotropic PPARgamma coactivator (PGC) from Tox21 10K library (AID 1224841; call rule not given here; note: actives are mostly falling curves and most rising ones were filed inactive; nearly all actives have a fitted effect of over 50% in size; note: potency is the fitted concentration of half-maximal effect)
How it was run: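 In the PGC/ERR line, DMSO solutions of test chemicals are pin-delivered to 2,000 cells/well six hours after dispensing. Following eighteen hours' incubation, One-Glo reagent is added and luminescence recorded.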

[13] = qHTS assay to identify small molecule agonists of the estrogen related receptor signaling pathway with the pleiotropic PPARgamma coactivator (PGC) from Tox21 10K library (AID 1224842); note: nearly all actives have a fitted effect of over 15% in size
How it was run: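 PGC/ERR reporter cells (NTP line) were seeded 2,000 per well, rested 6 h at 37 C/5% CO2, then pin-dosed with compounds in DMSO for 18 h at 37 C; luciferase read by One-Glo luminescence after 30 min at room temperature.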

[14] = target: Thyrotropin receptor (Homo sapiens) (UniProt P16473); test: qHTS assay to identify small molecule agonists of the thyroid stimulating hormone receptor (TSHR) signaling pathway (AID 1224843; calls by dose curve; note: nearly all actives have a fitted effect of over 45% in size)
Sequence of Thyrotropin receptor (Homo sapiens) (P16473 whole entry, looked up): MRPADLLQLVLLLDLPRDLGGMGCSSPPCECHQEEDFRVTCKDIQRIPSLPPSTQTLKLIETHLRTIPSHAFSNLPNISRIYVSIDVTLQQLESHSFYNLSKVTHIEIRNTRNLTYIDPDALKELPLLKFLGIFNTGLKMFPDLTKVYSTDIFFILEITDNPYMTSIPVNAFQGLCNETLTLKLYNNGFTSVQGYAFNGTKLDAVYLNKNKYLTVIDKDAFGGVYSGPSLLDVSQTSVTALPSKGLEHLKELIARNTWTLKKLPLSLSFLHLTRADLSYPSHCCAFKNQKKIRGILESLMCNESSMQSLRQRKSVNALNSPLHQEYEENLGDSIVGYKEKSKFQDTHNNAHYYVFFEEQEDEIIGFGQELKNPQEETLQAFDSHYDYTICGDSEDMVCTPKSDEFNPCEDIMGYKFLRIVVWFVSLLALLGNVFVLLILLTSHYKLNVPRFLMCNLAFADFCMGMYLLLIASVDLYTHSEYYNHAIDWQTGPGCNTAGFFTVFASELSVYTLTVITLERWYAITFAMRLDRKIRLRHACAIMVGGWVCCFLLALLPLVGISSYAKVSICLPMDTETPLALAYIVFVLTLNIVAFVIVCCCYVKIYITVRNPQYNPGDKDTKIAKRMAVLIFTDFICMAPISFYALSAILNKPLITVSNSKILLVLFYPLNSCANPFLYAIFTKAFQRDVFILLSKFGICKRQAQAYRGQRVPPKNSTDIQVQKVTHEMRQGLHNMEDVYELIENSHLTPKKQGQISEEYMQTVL
How it was run: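 Compounds are titrated over 15 concentrations, in triplicate, onto TSHR-HEK293 cells seeded at 800/well. Plates sit 30 min at room temperature before cAMP-d2 and anti-cAMP cryptate are added; signal is read after a further hour.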

[15] = qHTS assay to identify small molecule agonists of H2AX (AID 1224845; active = well fitted activation curve with a large enough effect in the signal ratio in the repeat runs, not every such curve was filed as active; the % refers to the signal ratio)
How it was run: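 Wild-type CHO-K1 cells plated overnight, then exposed 3 hr at 37C to compounds at 15 concentrations (0.76% DMSO). Lysed, then HTRF anti-pH2AX(S139)-cryptate/anti-H2AX-d2 detection after 24 hr at room temperature; emissions 665 and 620 nm.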

[16] = qHTS assay to identify small molecule antagonists of the estrogen related receptor (ERR) signaling pathway from Tox21 library (AID 1224848); note: nearly all actives have a fitted effect of over 50% in size; note: potency is the fitted concentration of half-maximal effect
How it was run: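 First, 2,000 ERR cells per well were plated and held 6 h at 37 C/5% CO2. Next, compounds in DMSO were pinned in and left 18 h at 37 C. Finally, ONE-Glo was added and luminescence read after 30 min at room temperature.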

[17] = qHTS assay to identify small molecule agonists of the estrogen related receptor (ERR) signaling pathway from Tox21 library (AID 1224849; calls by dose curve; note: nearly all actives have a fitted effect of over 15% in size); conditions: ERR reporter cell line, ONE-Glo luciferase, 18 h
How it was run: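 Reporter cells (ERR, NTP source) treated with Tox21 10K compounds 18 h, 37 C. Readout: ONE-Glo luminescence, 30 min RT.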

[18] = qHTS RealTime-Glo MT Cell Viability Assay in HepG2 cells - 24 hour (AID 1224867); note: nearly all actives have a fitted effect of over 50% in size
How it was run: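 HepG2 cells (600/well) were dispensed with RealTime-Glo reagents, incubated 5 h at 37 °C, then treated with compounds in DMSO for up to 40 h. Nonlytic NanoLuc luminescence reflecting viable cells was read at each stated time point.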

[19] = qHTS RealTime-Glo MT Cell Viability Assay in HEK293 cells - 32 hour (AID 1224868); note: nearly all actives have a fitted effect of over 50% in size; note: potency is the fitted concentration of half-maximal effect
How it was run: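 HEK293 cells seeded with NanoLuc/prosubstrate reagent, rested 5 h at 37 C, then dosed and kept at 37 C up to 40 h. Nonlytic real-time luminescence from viable cells read at 0, 8, 16, 24, 32 and 40 h.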

[20] = qHTS RealTime-Glo MT Cell Viability Assay in HepG2 cells - 40 hour (AID 1224870); note: nearly all actives have a fitted effect of over 50% in size
How it was run: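 HepG2 cells mixed with RealTime-Glo MT reagents (NanoLuc plus cell-permeant prosubstrate) were seeded at 600 cells/well, incubated 5 h at 37 C/5% CO2, then pinned with compounds in DMSO; nonlytic luminescence tracked viability during 40 h treatment.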
% is set by controls: 0 for no effect and ±100 for the full control effect.

COC(=O)c1ccc(O)cc1
inactive: Potency [1] | Potency [2] | Potency [3] | Potency [4] | Potency [5] | Potency [6] | outcome [7] | Potency [8] | Potency [9]

C[C@]12CC[C@@H]3c4ccc(O)cc4C[C@@H](CCCCCCCCCS(=O)CCCC(F)(F)C(F)(F)F)[C@H]3[C@@H]1CC[C@@H]2O (stereo not given in full)
inactive: Potency [2] | Potency [3] | Potency [4] | Potency [10] | Potency [11] | Potency [5] | Potency [13] | Potency [14] | Potency [6] | Potency [15] | outcome [7] | Potency [8] | activity change, positive = activation ([17]; at 42.5 µM (top of the series)) -35% and -33.1% | activity change, positive = activation ([17]; at 92.4 µM (top of the series)) -37.7% | outcome [18] | Potency [9] | outcome [20]
active: Potency [12] 19.3 µM and 6.39 µM | Potency [16] 6.85 µM and 5.7 µM and 5.96 µM | Potency [19] 43.6 µM

NC(=O)N/N=C/c1ccc([N+](=O)[O-])o1
inactive and 48.6 µM (active): Potency [16]
inactive: Potency [2] | Potency [10] | Potency [11] | Potency [5] | Potency [13] | Potency [6] | Potency [8] | activity change, positive = activation ([17]; at 42.5 µM (top of the series)) -13.7% | activity change, positive = activation ([17]; at 92.4 µM (top of the series)) -3.25% and -34% | outcome [18] | Potency [19] | Potency [9]
24.3 µM (active) and inactive: Potency [12]
inactive and 27.3 µM (active): Potency [1]

Cc1cnc(NC(=O)C2=C(O)c3ccccc3S(=O)(=O)N2C)s1
inactive: Potency [1] | Potency [3] | Potency [4] | Potency [5] | Potency [6] | Potency [15] | Potency [8] | outcome [18] | Potency [19] | Potency [9] | outcome [20]
active: Potency [2] 31.8 µM and 22.4 µM and 34.7 µM

CCc1cc(C(N)=S)ccn1
inactive: Potency [1] | Potency [3] | Potency [4] | Potency [5] | Potency [6] | Potency [15] | Potency [8] | outcome [18] | Potency [19] | Potency [9]

OC[C@@H](O)[C@@H](O)[C@H](O)[C@H](O)CO
inactive: Potency [1] | Potency [2] | Potency [3] | Potency [4] | Potency [5] | Potency [12] | Potency [13] | Potency [14] | Potency [6] | outcome [7] | Potency [8] | Potency [16] | activity change, positive = activation ([17]; at 42.5 µM (top of the series)) 2.34% | activity change, positive = activation ([17]; at 92.4 µM (top of the series)) 1.3% and 3.91% | outcome [18] | Potency [19] | Potency [9]

CCn1cc(C(=O)O)c(=O)c2ccc(C)nc21
inactive: Potency [2] | Potency [3] | Potency [4] | Potency [14] | Potency [6] | Potency [8] | outcome [18] | Potency [19] | Potency [9]

COc1ccc(O)cc1
inactive: Potency [1] | Potency [2] | Potency [3] | Potency [4] | Potency [5] | Potency [14] | Potency [6] | outcome [7] | Potency [8] | outcome [18] | Potency [19] | Potency [9] | outcome [20]
